Screens from PubChem BioAssay.
ASM inhibitor: inhibitors of human secretory acid sphingomyelinase; placental ASM, HMU-PC fluorogenic substrate, 60 min; Potency, µM (titrated, usually from 57.5 µM), actives largely listed as inhibitors; 340,000 tested, 0.006% active; AID 504937
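qHTS format. ASM enzyme prepared from human placenta hydrolyses the fluorogenic substrate HMU-PC0 (9 uM final) over 60 min at 37 °C after a 10 min compound preincubation.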
RGS4 inh: inhibitors of human regulator of G protein signaling 4; AID 504845; P49798; Potency, µM (highest dose often 114 µM), usual class: inhibitors; 390,000 tested, 0.039% active; Transcreener GDP fluorescence polarization, RGS4-accelerated GTP hydrolysis; also: nearly all actives have a fitted effect of over 75% in size
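MLSMR compounds (23 nl, pin-transferred) preincubated 10 min at room temperature with a 500nM (2x) first reagent, then RGS4 at 900nM (2x) plus Transcreener GDP mix added; fluorescence polarization (620/688 nm) read before and after 90 min at 30 °C.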
Mito fusion act: blocks mitochondrial division or promotes mitochondrial fusion | S. cerevisiae fusion-defective mutant growth rescue, CellTiterGlo 48 h | Potency, µM (doses to about 46.1 µM), usual class: activators | 320,000 tested, 0.23% active | AID 485298; also: nearly all actives have a fitted effect of over 45% in size
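Yeast fusion mutant, YPEG (non-fermentable carbon), compound, 48 h at 37C non-permissive; CellTiterGlo added, 10 min RT, luminescence read. Rescued growth = division inhibition.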
LDHA inh: LDHA (human) enzyme inhibition; P00338; purified LDHA, NADH/diaphorase-resazurin fluorescence; active compounds read low; activity change, % (values are at about 110 or 230 µM); 480,000 tested, 0.15% active; in the data active = activity change below about -30%; inconclusive = mostly about -25% to -30%
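Enzyme activity of human lactate dehydrogenase 5 (2 nM; 0.06 mM NADH, 0.2 mM pyruvate, 5 min, RT) is measured via a resazurin/diaphorase fluorescence readout of residual NADH.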
mIDH1 inhibitor: human IDH1 R132H inhibition. IDH1-R132H enzyme, NADPH consumption, diaphorase/resazurin fluorescence. Potency, µM (series often up to 76.6 µM), hits mostly inhibitors. 390,000 tested, 0.093% active. AID 602179; also: nearly all actives have a fitted effect of over 65% in size
Target sequence (O75874 whole entry R132H, stated change not applied): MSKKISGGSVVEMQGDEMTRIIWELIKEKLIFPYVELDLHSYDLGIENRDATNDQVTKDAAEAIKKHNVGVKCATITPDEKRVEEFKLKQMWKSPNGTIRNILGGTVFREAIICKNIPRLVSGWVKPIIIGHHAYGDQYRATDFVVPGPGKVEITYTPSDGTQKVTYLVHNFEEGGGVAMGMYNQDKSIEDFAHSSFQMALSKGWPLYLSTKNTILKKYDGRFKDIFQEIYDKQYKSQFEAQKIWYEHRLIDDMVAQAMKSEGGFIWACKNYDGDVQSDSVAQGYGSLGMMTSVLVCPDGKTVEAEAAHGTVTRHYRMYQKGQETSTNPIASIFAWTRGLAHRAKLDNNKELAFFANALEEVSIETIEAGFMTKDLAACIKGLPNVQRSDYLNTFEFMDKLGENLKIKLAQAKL
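IDH1-R132H (0.5 ug/mL dispensed) in pH 7.5 Tris buffer was preincubated 30 min with compound, then given a substrate mix of 0.016 mM NADPH and 2 mM alpha-KG for 80 min at room temperature; remaining NADPH was read by diaphorase/resazurin fluorescence.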
ClpP mod: qHTS Assay for Activators of ClpP | 340,000 tested, 1.9% active | Potency, µM (titrated, usually from 57.5 µM) | purified B. subtilis ClpP, FRET peptide cleavage, 20 min | AID 651965, 2013; active = well fitted falling curve with a large enough effect; inconclusive = small, poorly fitted or top-dose-only effect; inactive = no such curve, though single readings can be large or run the other way; also: the source files actives as falling curves though it sought activators and does not explain the sign; nearly all actives have a fitted effect of over 65% in size
Target sequence (P80244 whole entry, looked up): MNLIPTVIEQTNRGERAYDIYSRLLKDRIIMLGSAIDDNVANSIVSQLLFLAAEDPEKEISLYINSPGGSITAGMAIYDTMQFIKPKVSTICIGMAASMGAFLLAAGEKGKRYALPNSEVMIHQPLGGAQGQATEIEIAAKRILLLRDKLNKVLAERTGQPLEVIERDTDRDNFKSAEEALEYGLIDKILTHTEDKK
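FRET quenching reversal measured ClpP activation: 10 microg/mL B. subtilis ClpP at pH 8 with the FRET-FV decapeptide, read at 430 nm after 320 nm excitation. The 20-min minus 0-min signal was scaled between DMSO/no-enzyme wells and ADEP (5.8 microM final).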
Numbers stand for hits; ! = a repeat was not active; [ ] = remark or other dose. The full list was thinned out, with hits kept by preference. Unless noted, calls follow the shape of the dose curve; as a rule, active = well fitted curve in the direction sought with a large enough effect; inconclusive = small, poorly fitted or top-dose-only effect, or another doubt; inactive = no such curve, though single readings can be large; an effect the other way counts as inactive or inconclusive.

For COc1ccc2c(-c3ccccc3)cc(N3CCOCC3)nc2c1 the results were ASM inhibitor inactive, RGS4 inh inactive, Mito fusion act inactive, LDHA inh inconclusive, mIDH1 inhibitor inactive and ClpP mod 31.6µM.
Screening Cc1ccc2c(c1)c(N=O)c(O)n2Cc1ccc(Cl)cc1 returned ASM inhibitor inactive, RGS4 inh inactive, Mito fusion act 10µM, LDHA inh inactive and mIDH1 inhibitor inactive.
`CCOc1ccc(OCC)c(C(=O)NCc2coc(-c3cccs3)n2)c1` gave LDHA inh inactive.
C=CCn1c(SCCC(=O)O)nnc1-c1cccs1 was read as ASM inhibitor inactive, RGS4 inh inactive, Mito fusion act inactive, LDHA inh inactive, mIDH1 inhibitor inactive and ClpP mod 28µM.
For COc1ccc(OCc2ccc(-c3nc(C#N)c(N4CCCCC4)o3)o2)cc1 the results were RGS4 inh inactive, LDHA inh inactive, mIDH1 inhibitor inactive and ClpP mod 28.2µM.
For CCCC(C)NC(=O)COC(=O)CCS(=O)(=O)c1ccc(C)cc1 (stereo not given) the results were LDHA inh -30.8.
Screening COC(=O)CN1C(=S)N(c2ccc(Cl)cc2)C(=O)C1CC(=O)Nc1ccccc1 (stereo not given) returned ASM inhibitor inactive, RGS4 inh inactive, Mito fusion act inactive, LDHA inh inactive, mIDH1 inhibitor inactive and ClpP mod 12.6µM.
N#C/C(=C/c1ccc2c(c1)OCCO2)c1ccccn1 was read as LDHA inh inactive.
CCc1ccc(-n2nc(CO)c(C(=O)NCCc3ccccc3)n2)cc1 was read as RGS4 inh inactive, LDHA inh inactive, mIDH1 inhibitor inactive and ClpP mod inconclusive.
N#Cc1cccc(NC(=O)NCCc2ccccn2)c1 was read as LDHA inh inactive.
Screening COc1cccc(/C=N/NC(=O)CCc2n[nH]c(=O)[nH]c2=O)c1O returned ASM inhibitor inactive, RGS4 inh inactive, Mito fusion act inactive, LDHA inh inactive, mIDH1 inhibitor inactive and ClpP mod 10µM.
Screening Cn1c(=O)c2[nH]c(CN3CCN(c4ccccc4)CC3)nc2n(C)c1=O returned LDHA inh inactive.
Screening CCOC(=O)C1CCN(c2ncnc3c2oc2ccccc23)CC1 returned ASM inhibitor inactive, RGS4 inh inactive, Mito fusion act inactive, LDHA inh inactive, mIDH1 inhibitor inactive and ClpP mod inactive.
For CC(OC(=O)c1cc(=O)c2ccccc2o1)C(=O)Nc1ccc(C(F)(F)F)cc1 (stereo not given) the results were LDHA inh inactive.
O=C1CC(c2ccc(F)cc2)c2cc3c(cc2N1)CCC3 (stereo not given) was read as ASM inhibitor inactive, RGS4 inh inactive, Mito fusion act 11.2µM, LDHA inh inactive, mIDH1 inhibitor inactive and ClpP mod inactive.
Screening O=S(=O)(Nc1ccccc1)c1ccc(-c2csnn2)cc1 returned ASM inhibitor inactive, RGS4 inh inactive, Mito fusion act inactive, LDHA inh inactive and mIDH1 inhibitor inactive.
CN(C)C(=O)/N=N/C(=O)N(C)C was read as RGS4 inh 3µM and Mito fusion act inactive.
Screening CCOC(=O)c1[nH]c2ccc(OC)cc2c1NC(=O)NC(C)C returned ASM inhibitor inactive, RGS4 inh inactive, Mito fusion act inactive, LDHA inh inactive, mIDH1 inhibitor inactive and ClpP mod 18µM.
`CCOc1ccc(-n2nc(CO)c(C(=O)NCc3cccnc3)n2)cc1` gave RGS4 inh inactive, LDHA inh inactive, mIDH1 inhibitor inactive and ClpP mod 6.3µM.
Cc1ccc(C(C)C)cc1OCC(=O)NC1=NCCS1 was read as LDHA inh inactive.
CCN1N=C(c2ccccc2)Cn2c1nc1ccccc12 was read as ASM inhibitor inactive, RGS4 inh inactive, Mito fusion act inactive, LDHA inh inactive, mIDH1 inhibitor inactive and ClpP mod 14µM.
Screening C=CCn1c(SCC(=O)NC2CCCC2)nnc1-c1ccncc1 returned ASM inhibitor inactive, RGS4 inh inactive, Mito fusion act inactive, LDHA inh inactive, mIDH1 inhibitor inactive and ClpP mod 25µM.
`Cc1ccc(C(=O)Nc2ccc3nc(SCc4ccc(Br)cc4)sc3c2)cc1` gave LDHA inh inactive.
`COc1ccccc1NC(=O)CSc1nccc(-c2ccc(OC(F)F)cc2)n1` gave LDHA inh inactive.
Cc1occc1-c1nnc(SCC(=O)c2cc3ccccc3oc2=O)o1 was read as ASM inhibitor inactive, RGS4 inh inactive, Mito fusion act inactive, LDHA inh inactive, mIDH1 inhibitor inactive and ClpP mod 28µM.
CCCN(C(=O)c1cc2c(s1)-c1ccccc1SC2)c1ccccc1F was read as RGS4 inh inactive, LDHA inh inactive and ClpP mod 32µM.
`N=c1ccn(O)c2ccccc12` gave LDHA inh inactive.
Screening CCn1nc(C(=O)NC(c2ccc3c(c2)OCCO3)C(C)C)c2ccccc2c1=O (stereo not given) returned LDHA inh inactive.
`N#Cc1c(N)n(CCOC(=O)c2cccc(Br)c2)c2nc3ccccc3nc12` gave ASM inhibitor inactive, RGS4 inh inactive, Mito fusion act inactive, LDHA inh inactive, mIDH1 inhibitor inactive and ClpP mod inconclusive.
`CC(=O)N1[C@@H]2CC3C4CC=C5C[C@@H](O)CC[C@]5(C)C4CC[C@]3(C)[C@@]21C(C)=O` (stereo not given in full) gave ASM inhibitor inactive, RGS4 inh inactive, Mito fusion act 22µM, LDHA inh inactive, mIDH1 inhibitor inactive and ClpP mod inactive.
For O=S(=O)(c1cccc(Cl)c1)N1CCN(c2nc(-c3cccs3)nc3ccccc23)CC1 the results were RGS4 inh inactive, LDHA inh inactive and ClpP mod 14µM!.
Screening CN(C(=O)COC(=O)C1CSC2(C)CCC(=O)N12)c1ccccc1 (stereo not given) returned ASM inhibitor inactive, RGS4 inh inactive, Mito fusion act inactive, LDHA inh inactive, mIDH1 inhibitor inactive and ClpP mod 28µM.
Screening Nc1nn(Cc2ccc(F)cc2)cc1Br returned LDHA inh inactive.
